Measurements as given in the supplement of paper PMC8387472.

Columns and labels:
Settings in all cases: mESC; 2uM; 72 h treatment, harvest day 5
Kenpaullone = compound: O=C1Cc2c([nH]c3ccc(Br)cc23)-c2ccccc2N1 [Kenpaullone]; assay: fraction of microhomology deletions among edited reads; higher = more MH deletions
Genistein = compound: O=c1c(-c2ccc(O)cc2)coc2cc(O)cc(O)c12 [Genistein]; assay: as above
[1] = compound: O=c1cc(N2CCOCC2)oc2c(-c3ccc4c(c3)OCCO4)csc12; assay: as above
Mercaptopurine (6-MP) = compound: S=c1[nH]cnc2nc[nH]c12 [Mercaptopurine (6-MP)]; assay: as above
[2] = compound: S=c1nc[nH]c2nc[nH]c12 [6-Mercaptopurine (6-MP) Monohydrate]; assay: as above
[3] = compound: CC(=O)O/N=C1\C(=O)N(Cc2cc(Cl)ccc2Cl)c2ccc(Cl)cc21; assay: fraction of 1-bp insertions among edited reads; higher = more 1-bp insertion outcomes
[4] = compound: CC(C)(C#N)c1ccc(N2C(=O)OCc3cnc4ccc(-c5cnc6ccccc6c5)cc4c32)cc1; assay: as above
[5] = compound: CCCCOc1c(C(=O)c2c(F)cc(C)cc2F)c[nH]c2nncc1-2; assay: as above
[6] = compound: CCN1CCN(CC(=O)Nc2ccc(-c3cccc4c(=O)cc(N5CCOCC5)oc34)c3sc4ccccc4c23)CC1; assay: as above
[7] = compound: CCc1c2c(nc3ccc(OC(=O)N4CCC(N5CCCCC5)CC4)cc13)-c1cc3c(c(=O)n1C2)COC(=O)[C@]3(O)CC [Irinotecan HCl Trihydrate]; assay: as above

| Target | fraction of microhomology deletions among edited reads (Kenpaullone) | fraction of microhomology deletions among edited reads (Genistein) | fraction of microhomology deletions among edited reads [1] | fraction of microhomology deletions among edited reads (Mercaptopurine (6-MP)) | fraction of microhomology deletions among edited reads [2] | fraction of 1-bp insertions among edited reads [3] | fraction of 1-bp insertions among edited reads [4] | fraction of 1-bp insertions among edited reads [5] | fraction of 1-bp insertions among edited reads [6] | fraction of 1-bp insertions among edited reads [7] |
| --- | --- | --- | --- | --- | --- | --- | --- | --- | --- | --- |
| 44.0 (DMSO control at this site: 1-bp insertion 0.181, MH deletion 0.512, edited 0.123) ACACATACCTTCTTCGAGGCAGCCAGCATGATGAGACAGGTCTCCCACAAACACATCGTGT | 0.473 | 0.525 | 0.537 | 0.499 | 0.523 | 0.159 | 0.185 | 0.221 | 0.0636 | 0.21 |
| 22.0 (DMSO control at this site: 1-bp insertion 0.573, MH deletion 0.229, edited 0.045) CTGATGGTTGAAGGATTTAGCCGGGGTCCTAGACGCCGGGGTCCTAGACGAAAGGGCCACG | 0.116 | 0.139 | 0.146 | 0.107 | 0.155 | 0.62 | 0.564 | 0.613 | 0.302 | 0.604 |
| 45.0 (DMSO control at this site: 1-bp insertion 0.017, MH deletion 0.666, edited 0.101) TTACACAGCATGAACTGCTAGGTGATGATGTCAGATTCGGTTTTACTAACTTCTCCAAAAA | 0.561 | 0.601 | 0.67 | 0.614 | 0.557 | 0.0284 | 0.0222 | 0.0249 | 0.016 | 0.0413 |
| 28.0 (DMSO control at this site: 1-bp insertion 0.035, MH deletion 0.77, edited 0.142) TGGTTCTTCCTTTGTAGAGAGTGTTCATCTGGGAATCTGGGACTTGGATGAGACAATCATT | 0.736 | 0.784 | 0.818 | 0.718 | 0.693 | 0.0335 | 0.0355 | 0.0391 | 0.0168 | 0.0322 |
| 35.0 (DMSO control at this site: 1-bp insertion 0.01, MH deletion 0.72, edited 0.098) CCACTTTTAGAGAGGGTGAAAATCATCAGTTATCATCAGGGCAACAAATTGCTTTCTCCTA | 0.683 | 0.77 | 0.809 | 0.684 | 0.657 | 0.0261 | 0.0309 | 0.00887 | 0.0214 | 0.0184 |
| 20.0 (DMSO control at this site: 1-bp insertion 0.349, MH deletion 0.138, edited 0.084) TACAGGTGTAGACTGGTTACGTGGCTGCGGAATTGACTGGTTACGTGGCTGCGGAATTTTG | 0.181 | 0.197 | 0.176 | 0.2 | 0.243 | 0.29 | 0.248 | 0.373 | 0.0738 | 0.285 |
| 0.0 (DMSO control at this site: 1-bp insertion 0.463, MH deletion 0.339, edited 0.14) AGGATTACCGAGACCTACGCGAACCGAAATCGCTGTCCGGTGCGCAAGCAGGGCTGGCGTC | 0.22 | 0.34 | 0.384 | 0.288 | 0.282 | 0.437 | 0.497 | 0.504 | 0.175 | 0.456 |
| 19.0 (DMSO control at this site: 1-bp insertion 0.121, MH deletion 0.101, edited 0.057) TCTGCAGGGGTCGGAACCCGGGGGCTAGGGCTATCCCGGGGGCTAGGGCTATTAGCGAACC | 0.221 | 0.186 | 0.125 | 0.238 | 0.163 | 0.111 | 0.0907 | 0.0994 | 0.0438 | 0.0969 |
| 30.0 (DMSO control at this site: 1-bp insertion 0.074, MH deletion 0.67, edited 0.142) GAGCTGGCATGAGTATTTGTGCCACATGGCTCCCACATGGCTCCACATGCAAGTTTGAAAC | 0.628 | 0.697 | 0.745 | 0.6 | 0.57 | 0.0901 | 0.0675 | 0.059 | 0.036 | 0.0999 |
| 4.0 (DMSO control at this site: 1-bp insertion 0.146, MH deletion 0.523, edited 0.125) ACGCCTTAGTGCACGAGTGACGGGATAATGTGGTCTCAGGTAATTGATAGGCTTCCAACTT | 0.475 | 0.553 | 0.586 | 0.478 | 0.463 | 0.121 | 0.127 | 0.152 | 0.0339 | 0.116 |
| 33.0 (DMSO control at this site: 1-bp insertion 0.008, MH deletion 0.771, edited 0.112) CATTAAGAGCAGCTGCCGGCCCCCAAGTGGACAGAGCTGGCCCTGCTGATTCAACAGTGCA | 0.726 | 0.732 | 0.737 | 0.699 | 0.692 | 0.0218 | 0.021 | 0.0356 | 0.018 | 0.0322 |
| 41.0 (DMSO control at this site: 1-bp insertion 0.022, MH deletion 0.754, edited 0.115) AAAGAGACAGCAGGTATGAATCCATCTTCCTGACCCTTGGGACCAGCCGGGGCAGTGAAGC | 0.672 | 0.753 | 0.762 | 0.701 | 0.674 | 0.0367 | 0.0302 | 0.0252 | 0.0166 | 0.0367 |
| 27.0 CCAGAATTAGAACATATCATCTGGACCCTTTTCCATCTGGACCCTTTTCCAGCACACCCTG | 0.0808 | 0.0896 | 0.137 | 0.197 | 0.147 | 0.107 | 0.141 | 0.138 |  | 0.178 |
| 2.0 (DMSO control at this site: 1-bp insertion 0.364, MH deletion 0.356, edited 0.125) GGTGCCCCCGAGACCTACGCGAACCGAAATCGATGTCCGGTGCGCAAGCAGGGCTGGCGTC | 0.29 | 0.4 | 0.419 | 0.33 | 0.321 | 0.325 | 0.381 | 0.379 | 0.106 | 0.355 |
| 46.0 TTAAGAGCAATGTTCACGCAACTTGAAATTATATCTGTGGTCTTCAAATTGTCTTTTGTCA |  | 0.375 |  |  | 0.33 |  | 0.09 | 0.208 |  |  |
| 8.0 GCATGCGTGTTTTGGGACAATGTAGTATACATTTGGGAGGCTCTCAGCTTTTCCCAATAAA | 0.0098 |  |  |  | 0.00885 | 0.443 | 0.455 | 0.303 |  |  |
| 16.0 (DMSO control at this site: 1-bp insertion 0.172, MH deletion 0.29, edited 0.05) CGGACTGCACACATGGGTAGGATCGTGCACGCGAGGTAGGATCGTGCACGCGAAGTTATTC | 0.327 | 0.305 | 0.257 | 0.314 | 0.294 | 0.169 | 0.15 | 0.138 | 0.0987 | 0.184 |
| 32.0 (DMSO control at this site: 1-bp insertion 0.03, MH deletion 0.85, edited 0.898) AGAAGTCCAGGATCAGGGGGACTGGGGTCGGGAGGGTGGGGCAGGAAGGAAGCCAGAATCA | 0.904 | 0.88 | 0.92 | 0.903 | 0.897 | 0.00904 | 0.0156 | 0.0115 | 0.00897 | 0.00964 |
| 40.0 (DMSO control at this site: 1-bp insertion 0.072, MH deletion 0.192, edited 0.189) GCGAATCAACTGTTCAACAACAGCAGCAGCCACCTGGAGGACTACAGTGGCCTGTCCGTGT | 0.124 | 0.192 | 0.211 | 0.145 | 0.137 | 0.0727 | 0.0752 | 0.072 | 0.0486 | 0.0746 |
